Experimental data: PubChem BioAssay AID1159580 (chemical genetic matrix, 2015)
The whole screen tested about 5,500 compounds, of which about 2,000 (36%) were called active. Another 18% or so got no clear call; they are omitted. No stated cut-off is given here; in the data, active means normalized growth mostly below about 0.91 (no sharp cut-off); inconclusive means no clear call, values can overlap the other calls; inactive means mostly above about 0.92. This is one part of the list.

Assay: chemical genetic growth profiling, strain panel (AID 1159580);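 further: tested at 20 µM; growth read once vehicle control cultures reached saturation at 30 °C; 1 = growth at the plate median or of vehicle wells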
Conditions: growth OD

Measured: normalized growth

COc1ccc(C[C@H](N)C(=O)N[C@@H]2[C@@H](CO)OC(n3cnc4c(N(C)C)ncnc43)[C@@H]2O)cc1 (some centres not stated)
inactive: S. cerevisiae deletion strains, locus YJR075W, strain HOC1, stronger effect = lower value 0.997 | S. cerevisiae deletion strains, locus YKL009W, strain mrt4, stronger effect = lower value 1.03 | S. cerevisiae deletion strains, locus YKL068W, stronger effect = lower value 1.02 | S. cerevisiae deletion strains, locus YKL085W, strain MDH1 (second series), stronger effect = lower value 1.01 | S. cerevisiae deletion strains, locus YKL085W, strain MDH1, stronger effect = lower value 1.01 | S. cerevisiae deletion strains, locus YKL160W, strain elf1, stronger effect = lower value 0.993 | S. cerevisiae deletion strains, locus YKL190W, strain CNB1, stronger effect = lower value 1 | S. cerevisiae deletion strains, locus YKR001C, strain vps1, stronger effect = lower value 1.02 | S. cerevisiae deletion strains, locus YKR026C, strain gcn3, stronger effect = lower value 1 | S. cerevisiae deletion strains, locus YKR091W, strain srl3, stronger effect = lower value 1.02 | S. cerevisiae deletion strains, locus YLL001W, strain dnm1, stronger effect = lower value 0.961 | S. cerevisiae deletion strains, locus YLL026W, stronger effect = lower value 0.987 | S. cerevisiae deletion strains, locus YLL041C, strain sdh2, stronger effect = lower value 1 | S. cerevisiae deletion strains, locus YLR027C, strain aat2, stronger effect = lower value 0.997 | S. cerevisiae deletion strains, locus YLR039C, strain RIC1, stronger effect = lower value 1.04 | S. cerevisiae deletion strains, locus YLR058C, strain SHM2, stronger effect = lower value 1.01 | S. cerevisiae deletion strains, locus YLR102C, strain apc9, stronger effect = lower value 1.01 | S. cerevisiae deletion strains, locus YLR113W, strain HOG1, stronger effect = lower value 0.989 | S. cerevisiae deletion strains, locus YLR221C, strain rsa3, stronger effect = lower value 0.991 | S. cerevisiae deletion strains, locus YLR258W, strain gsy2, stronger effect = lower value 1 | S. cerevisiae deletion strains, locus YLR262C, strain YPT6 (second series), stronger effect = lower value 1.01 | S. cerevisiae deletion strains, locus YLR262C, strain YPT6, stronger effect = lower value 1.04 | S. cerevisiae deletion strains, locus YLR268W, strain sec22, stronger effect = lower value 1.01 | S. cerevisiae deletion strains, locus YLR320W, strain mms22, stronger effect = lower value 1 | S. cerevisiae deletion strains, locus YLR330W, strain CHS5, stronger effect = lower value 1.01 | S. cerevisiae deletion strains, locus YLR342W, strain FKS1 (second series), stronger effect = lower value 0.992 | S. cerevisiae deletion strains, locus YLR342W, strain FKS1, stronger effect = lower value 0.996 | S. cerevisiae deletion strains, locus YLR357W, strain rsc2, stronger effect = lower value 1.01 | S. cerevisiae deletion strains, locus YLR370C, strain arc18, stronger effect = lower value 0.985 | S. cerevisiae deletion strains, locus YLR371W, strain rom2, stronger effect = lower value 1.02 | S. cerevisiae deletion strains, locus YLR384C, strain iki3, stronger effect = lower value 0.979 | S. cerevisiae deletion strains, locus YLR418C, strain cdc73, stronger effect = lower value 0.988 | S. cerevisiae deletion strains, locus YML016C, strain PPZ1, stronger effect = lower value 1.01 | S. cerevisiae deletion strains, locus YML032C, strain rad52, stronger effect = lower value 1.03 | S. cerevisiae deletion strains, locus YML120C, strain ndi1, stronger effect = lower value 0.996 | S. cerevisiae deletion strains, locus YML124C, strain tub3, stronger effect = lower value 1.02 | S. cerevisiae deletion strains, locus YMR058W, strain fet3, stronger effect = lower value 1 | S. cerevisiae deletion strains, locus YMR078C, strain ctf18, stronger effect = lower value 1.02 | S. cerevisiae deletion strains, locus YMR125W, strain sto1, stronger effect = lower value 1.01 | S. cerevisiae deletion strains, locus YMR129W, stronger effect = lower value 0.995 | S. cerevisiae deletion strains, locus YMR205C, strain PFK2, stronger effect = lower value 1 | S. cerevisiae deletion strains, locus YMR223W, strain ubp8, stronger effect = lower value 1.03 | S. cerevisiae deletion strains, locus YMR231W, strain pep5, stronger effect = lower value 0.987 | S. cerevisiae deletion strains, locus YMR263W, strain SAP30, stronger effect = lower value 1 | S. cerevisiae deletion strains, locus YMR307W, strain GAS1, stronger effect = lower value 1.06 | S. cerevisiae deletion strains, locus YNL067W, strain RPL9B, stronger effect = lower value 1 | S. cerevisiae deletion strains, locus YNL071W, strain lat1, stronger effect = lower value 1.01 | S. cerevisiae deletion strains, locus YNL128W, strain TEP1, stronger effect = lower value 1.01 | S. cerevisiae deletion strains, locus YNL153C, strain GIM3, stronger effect = lower value 0.988 | S. cerevisiae deletion strains, locus YNL183C, strain NPR1, stronger effect = lower value 0.935 | S. cerevisiae deletion strains, locus YNL209W, strain ssb2, stronger effect = lower value 0.996 | S. cerevisiae deletion strains, locus YNL233W, strain BNI4, stronger effect = lower value 1 | S. cerevisiae deletion strains, locus YNL248C, strain rpa49, stronger effect = lower value 1.01 | S. cerevisiae deletion strains, locus YNL250W, strain rad50, stronger effect = lower value 1.04 | S. cerevisiae deletion strains, locus YNL271C, strain bni1, stronger effect = lower value 1.01 | S. cerevisiae deletion strains, locus YNL298W, strain CLA4, stronger effect = lower value 1.01 | S. cerevisiae deletion strains, locus YNL307C, strain MCK1, stronger effect = lower value 1.04 | S. cerevisiae deletion strains, locus YNL322C, strain KRE1 (second series), stronger effect = lower value 0.994 | S. cerevisiae deletion strains, locus YNL322C, strain KRE1, stronger effect = lower value 1.01 | S. cerevisiae deletion strains, locus YNR049C, strain mso1, stronger effect = lower value 0.987 | S. cerevisiae deletion strains, locus YNR052C, strain pop2, stronger effect = lower value 1.02 | S. cerevisiae deletion strains, locus YOL006C, strain TOP1, stronger effect = lower value 1.02 | S. cerevisiae deletion strains, locus YOL012C, strain htz1 0.862 | S. cerevisiae deletion strains, locus YOL147C, strain pex11, stronger effect = lower value 1.02 | S. cerevisiae deletion strains, locus YOR001W, strain rrp6, stronger effect = lower value 0.988 | S. cerevisiae deletion strains, locus YOR061W, strain CKA2, stronger effect = lower value 1.01 | S. cerevisiae deletion strains, locus YOR069W, strain VPS5, stronger effect = lower value 0.996 | S. cerevisiae deletion strains, locus YOR070C, strain gyp1, stronger effect = lower value 0.984 | S. cerevisiae deletion strains, locus YOR080W, strain dia2, stronger effect = lower value 0.992 | S. cerevisiae deletion strains, locus YOR083W, strain WHI5, stronger effect = lower value 1.02 | S. cerevisiae deletion strains, locus YOR106W, strain vam3, stronger effect = lower value 0.984 | S. cerevisiae deletion strains, locus YOR136W, strain idh2, stronger effect = lower value 1.02 | S. cerevisiae deletion strains, locus YOR144C, strain elg1, stronger effect = lower value 1.01 | S. cerevisiae deletion strains, locus YOR184W, strain ser1, stronger effect = lower value 1.04 | S. cerevisiae deletion strains, locus YOR231W, strain MKK1, stronger effect = lower value 0.961 | S. cerevisiae deletion strains, locus YOR265W, strain rbl2, stronger effect = lower value 0.991 | S. cerevisiae deletion strains, locus YOR270C, strain vph1, stronger effect = lower value 0.993 | S. cerevisiae deletion strains, locus YOR290C, strain snf2, stronger effect = lower value 1 | S. cerevisiae deletion strains, locus YOR316C, strain cot1, stronger effect = lower value 1.02 | S. cerevisiae deletion strains, locus YPL051W, strain arl3, stronger effect = lower value 0.976 | S. cerevisiae deletion strains, locus YPL055C, strain LGE1, stronger effect = lower value 1 | S. cerevisiae deletion strains, locus YPL078C, strain atp4, stronger effect = lower value 0.972 | S. cerevisiae deletion strains, locus YPL106C, strain sse1, stronger effect = lower value 0.996 | S. cerevisiae deletion strains, locus YPL240C, strain hsp82, stronger effect = lower value 0.986 | S. cerevisiae deletion strains, locus YPL241C, strain CIN2, stronger effect = lower value 1 | S. cerevisiae deletion strains, locus YPL256C, strain CLN2, stronger effect = lower value 0.965 | S. cerevisiae deletion strains, locus YPR119W, strain clb2, stronger effect = lower value 1.01 | S. cerevisiae deletion strains, locus YPR141C, strain kar3, stronger effect = lower value 1.03 | S. cerevisiae deletion strains, locus YPR163C, strain tif3, stronger effect = lower value 1.02 | S. cerevisiae deletion strains, locus YPR167C, strain met16, stronger effect = lower value 1.02 | S. cerevisiae deletion strains, strain wtn01, stronger effect = lower value 0.986 | S. cerevisiae strains, strain wild type, stronger effect = lower value 1.01
